Screens as filed in PubChem.
In the library only some 2.4% were active in any assay of this set; here they are far more common.
WRN helicase inh: inhibitors of human WRN helicase. 360,000 compounds, 0.46% hits. AID 651768. Potency, µM (highest dose often 114 µM), inactives show at the top dose activity change, negative = inhibition, most hits filed as inhibitors. WRN helicase unwinding, fluorescent forked duplex, kinetic; also: % is scaled to controls: 0 for no effect and ±100 for the full control effect; nearly all actives have a fitted effect of over 55% in size
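Fluorescence dequenching readout, ex 525 nm/em 598 nm, kinetic mode: forked duplex DNA (100 nM final) with adjacent fluorophore and quencher unwound by WRN (20 nM final) with 2 mM ATP. Compound preincubation 15 min, room temperature.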
FEN1 inhibitor: blocks human flap endonuclease 1; P39748; 390,000 compounds, 0.35% hits; Potency, µM (doses to about 114 µM), without a hit: at the top dose activity change, negative = inhibition, usual class: inhibitors; Recombinant FEN1 flap cleavage, fluorescence, 15 min; also: % is scaled to controls: 0 for no effect and ±100 for the full control effect; nearly all actives have a fitted effect of over 65% in size
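Steps: FEN1 (10 nM) dispensed; compound added by pin tool; 15 min at room temperature; substrate added to 50 nM final; reads at 0 min and 15 min; data normalized and fitted (four-parameter Hill).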
POLI inh: DNA polymerase iota (human) inhibition. Q9UNA4. Pol iota fluorescent replication assay, 10 min. Potency, µM (titrated, usually from 115 µM), without a hit: at the top dose activity, negative = inhibition, actives largely listed as inhibitors. 390,000 compounds, 1% hits. AID 588590
Target sequence (Q9UNA4 whole entry, looked up): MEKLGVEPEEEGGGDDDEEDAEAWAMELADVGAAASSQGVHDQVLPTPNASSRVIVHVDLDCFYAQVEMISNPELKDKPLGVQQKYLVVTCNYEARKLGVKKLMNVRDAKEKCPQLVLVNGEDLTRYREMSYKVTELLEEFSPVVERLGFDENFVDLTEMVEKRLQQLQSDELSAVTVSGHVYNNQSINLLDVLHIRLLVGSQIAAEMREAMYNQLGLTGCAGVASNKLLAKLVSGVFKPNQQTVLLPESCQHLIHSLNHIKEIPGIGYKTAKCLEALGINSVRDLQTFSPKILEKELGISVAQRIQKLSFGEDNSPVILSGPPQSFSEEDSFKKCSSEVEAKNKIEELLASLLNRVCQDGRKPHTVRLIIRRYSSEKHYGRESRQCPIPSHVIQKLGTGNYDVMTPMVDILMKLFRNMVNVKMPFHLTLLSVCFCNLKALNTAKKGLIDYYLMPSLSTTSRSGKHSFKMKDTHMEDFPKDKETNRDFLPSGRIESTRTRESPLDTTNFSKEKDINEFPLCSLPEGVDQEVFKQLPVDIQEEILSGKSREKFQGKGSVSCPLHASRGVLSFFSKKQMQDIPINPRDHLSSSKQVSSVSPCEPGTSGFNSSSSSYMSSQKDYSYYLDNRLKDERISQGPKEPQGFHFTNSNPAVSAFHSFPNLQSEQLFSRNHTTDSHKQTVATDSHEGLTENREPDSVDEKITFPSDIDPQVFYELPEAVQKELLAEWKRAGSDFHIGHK
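Pol iota at 10 nM preincubated 15 min with compounds at room temperature; reaction started with fluorescent substrate, 50 nM final. Fluorescence read kinetically at 0 and 10 min; buffer-only wells as negative control.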
Pol kappa inh-1: DNA polymerase kappa (human) inhibition; Q9UBT6; purified Pol kappa, fluorescent DNA synthesis assay, 10 min; Potency, µM (titrated, usually from 107 µM), inactives show top-dose activity, negative = inhibition, actives largely listed as inhibitors; 400,000 compounds, 0.53% hits; also: % is scaled to controls: 0 for no effect and ±100 for the full control effect
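50 nM final substrate added after 15 min RT preincubation of 10 nM Pol kappa with compound; fluorescence read at 0 and 10 min.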
POLB inh: inhibitors of human DNA polymerase beta; 340,000 compounds, 1.3% hits; Pol beta primer extension/strand displacement, fluorescence kinetic; P06746; Potency, µM (doses to about 114 µM), without a hit: at the highest dose activity change, negative = inhibition, most hits filed as inhibitors; also: % is scaled to controls: 0 for no effect and ±100 for the full control effect
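Curves were derived by four-parameter Hill fits of normalized qHTS data. The kinetic fluorescent primer-extension read was taken at 0 and 10 min after 50 nM substrate, following a 15 min room-temperature preincubation of 10 nM enzyme with compounds.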
Pol eta inh-1: inhibitors of human DNA polymerase eta; Potency, µM (highest dose often 114 µM), for the others: at the highest dose activity change, negative = inhibition, usual class: inhibitors; recombinant Pol eta, fluorescent DNA replication assay; 390,000 compounds, 1.2% hits; also: % is scaled to controls: 0 for no effect and ±100 for the full control effect
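Pol eta (10 nM) was preincubated with compounds for 15 min at room temperature, after which fluorescent replication substrate (50 nM final) was added to start the reaction. Fluorescence was read kinetically at 0 and 10 min.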
POLI cherry-pick: Human Pol iota inhibitor confirmatory assay | shares compounds with Pol kappa inh-1 | AID 720496 | 1,500 compounds, 77% hits | Potency, µM, usual class: inhibitors | Pol iota primer extension, TAMRA/BHQ fluorescence
Pol kappa inh-2: confirmation of human DNA polymerase kappa inhibitors; shares compounds with Pol eta inh-1; purified Pol-kappa, fluorescent strand-displacement substrate; Potency, µM, usual class: inhibitors; 920 compounds, 76% hits; AID 720501
Pol eta inh-2: confirmation of human DNA polymerase eta inhibitors | Pol eta primer extension, TAMRA/BHQ fluorescence, 10 min | shares compounds with Pol eta inh-1 | 2,600 compounds, 64% hits | Potency, µM, hits mostly inhibitors | AID 720502
Starred values were filed as active, the others as inactive; ? = inconclusive; . = not tested or not shown; [ ] = dose if it differs, or a comment. Calls follow the shape of the dose curve; as a rule, active = well fitted curve in the direction sought with a large enough effect; inconclusive = small, poorly fitted or top-dose-only effect, or another doubt; inactive = no such curve, though single readings can be large; an effect the other way counts as inactive or inconclusive. Potency is read from the fitted curve at half-maximal effect.

SMILES	WRN helicase inh	FEN1 inhibitor	POLI inh	Pol kappa inh-1	POLB inh	Pol eta inh-1	POLI cherry-pick	Pol eta inh-2	others
O=C(C[n+]1ccc(C(=O)N/N=C/c2ccc(Br)cc2)cc1)c1ccccc1	-1%	-1%	16%	1%	-1%	?	.	.
CC(=O)Nc1nnc(SCc2cc(=O)c(OC(=O)c3ccccc3)co2)s1	-1%	7%	-14%	-19%	18%	-8%	.	.
O=C1CC(c2ccco2)CC(O)=C1C=Nc1cc(Cl)ccc1Cl (stereo unspecified)	?	-13%	22µM*	?	40µM*	?	67*	60*	Pol kappa inh-2=75*
Cc1ccc(S(=O)(=O)N2CCCC2C(=O)OCc2ccccc2)cc1 (stereo unspecified)	-21%	-21%	8%	-6%	-1%	-20%	.	.
CC(=O)CCS(=O)(=O)c1ccc(NC(C)=O)cc1	-2%	-11%	154%	17%	?	-12%	.	.
CC(=O)Nc1ccc(OC(C)=O)cc1	.	.	.	-9%[19.4 µM]	.	.	.	.
O=C(N/N=C/c1cccc(Cl)c1Cl)Nc1ccccc1	-5%	-13%	16%	-11%	18%	-5%	.	.
N#Cc1c(-c2ccccc2)nc(SCC(=O)Nc2ccccc2)[nH]c1=O	-15%	8%	7%	-4%	-21%	2%	.	.
COc1ccc(CCC(=O)O)c(O)c1	-13%	-27%	?	71µM*	40µM*	32µM*	75*	67*
CC(C)[C@@H]1NC(=O)[C@H](CCCCN)NC(=O)[C@@H](Cc2c[nH]c3ccccc23)NC(=O)[C@H](Cc2ccc(O)cc2)NC(=O)[C@@H](NC(=O)[C@H](N)Cc2ccccc2)CSSC[C@@H](C(=O)N[C@@H](Cc2c[nH]c3ccccc23)C(N)=O)NC1=O	.	.	.	15%[60.1 µM]	.	.	.	.
N#Cc1ccc(OCC(=O)Nc2cccc(S(=O)(=O)NC3=NCCCCC3)c2)cc1	-27%	4%	79µM*	-35%	.	?	67*	?
CCCc1ccc(OC(=O)c2cccs2)cc1	-2%	0%	?	-8%	4%	2%	.	.
O=C(CCN1C(=O)/C(=C/c2ccco2)SC1=S)Nc1ccc(O)cc1C(=O)O	32µM*	35µM*	4.5µM*	?	22µM*	5.6µM*	47*	30*	Pol kappa inh-2=13*
c1ccc(Nc2nc(-c3ccccc3)nc3ccccc23)cc1	-4%	4%	48%	0%	38%	-17%	.	.
CCC(Sc1nc2ccsc2c(=O)n1Cc1ccc(C(=O)O)cc1)C(=O)Nc1cc(Cl)ccc1C (stereo unspecified)	4%	.	.	.	.	?	67*	.	Pol kappa inh-2=67*
CC(/C=C1\SC(=S)N(c2ccc(C(=O)O)cc2)C1=O)=C\c1ccccc1	?	-1%	20µM*	-37%	-24%	22µM*	38*	43*
CCNc1nc(NCC)n2c(SCC(=O)Nc3ccc(CC)cc3)nnc2n1	?	2%	65%	-16%	.	3%	.	.
O=C(CSc1nc(-c2cccc(Cl)c2)nc2cc(=O)[nH]n12)Nc1ccccc1	.	-33%	?	-35%	20µM*	50µM*	60*	85*
O=C(COC(=O)C12CC3CC(CC(Cl)(C3)C1)C2)NCc1ccco1	.	1%	17%	2%	.	.	.	.
COc1ccc(-n2nnc(-c3nsc(NC(=O)c4cccs4)n3)c2C)cc1OC	.	4%	-27%	4%	-6%	-9%	.	.
Cc1ccc2nc(/C(C#N)=C/c3cccc(Br)c3)[nH]c2c1	.	-13%	?	-19%	22µM*	56µM*	42*	60*	Pol kappa inh-2=17*
COc1ccc(S(=O)(=O)N2CCN(C(=O)/C=C/c3ccco3)CC2)cc1	-5%[11.6 µM]	4%	22µM*	?	.	50µM*	67*	76*	Pol kappa inh-2=67*
O=C(Nc1ccc(F)c(F)c1)c1cnn2c1NC(=C1CC1)C=C2C(F)(F)F	.	12%	57%	-11%	.	.	.	.
O=C(O)COc1ccc2c(c1)O/C(=C\c1ccco1)C2=O	?	?	11µM*	79µM*	32µM*	5µM*	27*	30*	Pol kappa inh-2=6.7*
O=[N+]([O-])c1cccc(-c2nc3ccc([N+](=O)[O-])cc3[nH]2)c1	-12%	?	-16%	-8%	-1%	?	.	.
SMILES	WRN helicase inh	FEN1 inhibitor	POLI inh	Pol kappa inh-1	POLB inh	Pol eta inh-1	POLI cherry-pick	Pol eta inh-2	others
Cc1cc(C(=O)O)ccc1-c1ccc(/C=C2\NC(=O)N(Cc3ccc(F)cc3)C2=O)o1	?	?	?	28µM*	?	7.1µM*	17*	17*
O=C(O)CSc1nc2ccc(NC(=O)COc3ccc(Cl)cc3)cc2s1	.	-24%	79µM*	?	25µM*	11µM*	67*	30*
O=C1/C(=C/c2ccco2)SC(=S)N1CC1CCCO1 (stereo unspecified)	?	-23%	22µM*	89µM*	13µM*	50µM*	?	67*	Pol kappa inh-2=42*
O=C(Nc1ccccc1F)c1cc(-c2ccco2)nc2ccccc12	?	1%	?	-31%	.	79µM*	?	85*
Cc1cc(=O)oc2cc(Oc3ncccc3[N+](=O)[O-])ccc12	3%	6%	97%	-10%	?	-8%	.	.
COc1cc(NC(=O)CSc2nnc3c4ccccc4n(C)c3n2)cc(OC)c1OC	.	-17%	-4%	-16%	.	.	.	.
COc1cccc(NC(=O)CN(C)C(=O)c2cc(-c3ccco3)nc3ccccc23)c1	-16%[11.6 µM]	-23%	35µM*	?	.	?	38*	30*
O=C1NN(C(=O)Nc2ccc(Br)cc2)C(c2ccccc2)C1c1ccccc1 (stereo unspecified)	.	.	.	7%[60.1 µM]	.	.	.	.
O=C(N=Nc1c(O)[nH]c2ccccc12)c1cc(-c2cccs2)[nH]n1	-30%	?	?	-30%	?	56µM*	67*	.	Pol kappa inh-2=?
COc1cccc(N2CC(NC(=O)CCCc3ccccc3)CC2=O)c1 (stereo unspecified)	.	20%	2%	-10%[60.1 µM]	0%	11%	.	.
Cc1c(C)n(C(=O)CSc2nc3ccccc3[nH]2)c2ccccc12	?	-9%	?	?	8.9µM*	?	?	38*
CCCN1CNc2c(c(=O)[nH]c(=S)n2CCc2cccc(Cl)c2)C1	.	16%	7%	-4%	.	.	.	.
COc1cc(/C=N/N2C(C)CCCC2C)cc(Br)c1O (stereo unspecified)	5%	-3%	-21%	1%	8%	-12%	.	.
Cc1ccc(NS(=O)(=O)c2ccccc2)c(C)c1	.	3%	35%	13%	.	.	.	.
